Measurements taken from PubChem BioAssay (NCI).
The panel holds about 79,000 compounds, 15% with a hit somewhere; the sample as a whole holds those more often. Activity calls are given as the source filed them. Rule as the data show it: active = growth inhibition above about 70%; inactive = the rest.

Experiments:
[1] = NCI Yeast Anticancer Drug Screen. Data for the mec2-1 strain (AID 157); conditions: S. cerevisiae mec2-1 strain, hits give high values
Summary of the method: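 Cells of the genetically defined mec2-1 yeast strain are incubated with test compound. Inhibition of growth is calculated against vehicle-treated controls.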

[2] = NCI Yeast Anticancer Drug Screen. Data for the rad14 strain (AID 159);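 also: 0% = growth of vehicle-treated control cultures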; conditions: S. cerevisiae rad14 strain growth inhibition, hits give high values
Summary of the method: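 Inhibition of growth is reported for a repair-deficient yeast mutant following compound treatment, calculated relative to cultures that received vehicle.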

[3] = NCI Yeast Anticancer Drug Screen. Data for the sgs1 mgt1 strain (AID 161);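 also: 0% = growth of cultures given vehicle only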; conditions: S. cerevisiae sgs1 mgt1 strain, hits give high values
Summary of the method: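 Inhibition of yeast growth, normalised to vehicle-treated controls, is reported for a strain bearing genetic alterations in DNA damage repair.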

[4] = NCI Yeast Anticancer Drug Screen. Data for the CLN2oe strain (AID 163);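 also: 0% = growth of vehicle-only control cultures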; conditions: S. cerevisiae CLN2oe strain, hits give high values
Summary of the method: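 Strain altered in cell-cycle control, incubated with compound; growth compared to solvent-treated controls.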

[5] = NCI Yeast Anticancer Drug Screen. Data for the cln2 rad14 strain (AID 165);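 also: 0% = growth equal to vehicle treated cultures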; conditions: S. cerevisiae cln2 rad14 strain, hits give high values
Summary of the method: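 The screen exposed genetically defined yeast (cln2 rad14) to test compounds and scored growth inhibition relative to vehicle-treated controls.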

[6] = NCI Yeast Anticancer Drug Screen. Data for the bub3 strain (AID 167); conditions: S. cerevisiae bub3 mutant strain, hits give high values
Summary of the method: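 Mutant yeast screening strain plus compound; vehicle-treated cultures serve as the 0% inhibition reference.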

[7] = NCI Yeast Anticancer Drug Screen. Data for the wt2 strain (AID 169); conditions: S. cerevisiae wt2 strain growth inhibition, hits give high values
Summary of the method: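 Steps: yeast strain treated with compound; growth recorded; inhibition calculated relative to cultures given vehicle alone.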

[8] = NCI Yeast Anticancer Drug Screen. Data for the mlh1 strain (AID 171);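 also: 0% = growth of vehicle-treated control cultures of the same strain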; conditions: S. cerevisiae mlh1 strain growth inhibition, hits give high values
Summary of the method: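 Yeast screen: mutant strain plus compound, growth scored against vehicle control wells.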

[9] = NCI Yeast Anticancer Drug Screen. Data for the sgs1 strain (AID 173);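 also: 0% = growth of vehicle-only control cultures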; conditions: S. cerevisiae sgs1 mutant, hits give high values
Summary of the method: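 Inhibition of yeast growth served as the measure. The mutant strain was treated with each compound, and growth was normalised to cultures receiving vehicle alone.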

[10] = NCI Yeast Anticancer Drug Screen. Data for the mlh1 rad18 strain (AID 175); conditions: S. cerevisiae mlh1 rad18 strain growth inhibition, hits give high values
Summary of the method: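 Compound-treated yeast growth, normalised to vehicle controls. Strain bears defined DNA repair mutations.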

[11] = NCI Yeast Anticancer Drug Screen. Data for the rad18 strain (AID 177); conditions: S. cerevisiae rad18 mutant growth inhibition, hits give high values
Summary of the method: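 Inhibition values reflect reduced yeast growth compared with vehicle-treated controls, using a strain engineered with a DNA damage repair defect.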

[12] = NCI Yeast Anticancer Drug Screen. Data for the wt1 strain (AID 149);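 also: 0% = growth of vehicle-treated wt1 cultures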; conditions: S. cerevisiae wt1 strain (SPY 50644) growth inhibition, hits give high values
Summary of the method: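 Each compound is tested on wt1 yeast and the loss of growth versus vehicle gives the inhibition value.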

[13] = NCI Yeast Anticancer Drug Screen. Data for the rad50EPP+ strain (AID 151);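 also: 0% = growth of vehicle-treated control cultures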; conditions: S. cerevisiae rad50 mutant strain, hits give high values
Summary of the method: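 Strain rad50EPP+; compound exposure; % growth inhibition vs vehicle.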

[14] = NCI Yeast Anticancer Drug Screen. Data for the mgt1 strain (AID 153); conditions: S. cerevisiae mgt1 mutant growth inhibition, hits give high values
Summary of the method: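 Read-out: yeast growth inhibition vs vehicle control. Strain mgt1, drawn from a panel altered in DNA damage repair or cell cycle control.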

[15] = NCI Yeast Anticancer Drug Screen. Data for the rad50 strain (AID 155);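 also: 0% = growth of vehicle-only cultures of the same strain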; conditions: S. cerevisiae rad50 strain growth inhibition, hits give high values
Summary of the method: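 Vehicle-treated cultures provide the reference for the growth inhibition reported for compound-exposed, repair-deficient yeast.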

[16] = at 5.0 µM (retest, dose inferred, filed as 0.5)
[17] = at 50.0 µM (retest, dose inferred, filed as 5.0)

Measured: growth inhibition

COC1=C(N=[N+]=[N-])C(=O)c2ncccc2C1=O
active: [1]; at 100.0 µM 96% | [2]; at 33.0 µM 91% | [2]; at 100.0 µM 96% | [3]; [17] 93% | [3]; at 50.0 µM 82.3% | [4]; at 100.0 µM 95% | [5]; [17] 93% | [5]; at 50.0 µM 80.5% | [6]; at 33.0 µM 72% | [6]; [17] 88% | [6]; at 50.0 µM 78% | [6]; at 100.0 µM 94% | [7]; at 33.0 µM 92% | [7]; at 100.0 µM 95% | [8]; at 33.0 µM 80% | [8]; at 100.0 µM 94% | [9]; at 33.0 µM 84% | [9]; at 100.0 µM 94% | [10]; [17] 95% | [11]; at 3.7 µM 89% | [11]; at 11.0 µM 94% | [11]; at 33.0 µM 96% | [11]; at 100.0 µM 96%
inactive: [2]; at 1.2 µM -2% | [2]; at 3.7 µM 10% | [2]; at 11.0 µM 44% | [3]; [16] 42% | [4]; at 1.2 µM -5% | [4]; at 3.7 µM 13% | [4]; at 11.0 µM 26% | [4]; at 33.0 µM 69% | [5]; [16] 24% | [6]; at 1.2 µM 7% | [6]; at 3.7 µM 18% | [6]; [16] -4% | [6]; at 11.0 µM 18% | [7]; at 1.2 µM -55% | [7]; at 3.7 µM -12% | [7]; at 11.0 µM 49% | [8]; at 1.2 µM 10% | [8]; at 3.7 µM 6% | [8]; at 11.0 µM 21% | [9]; at 1.2 µM 8% | [9]; at 3.7 µM 30% | [9]; at 11.0 µM 56% | [10]; [16] 69% | [11]; at 1.2 µM 60%

CC(O)CN1C(=O)c2cccc3cc([N+](=O)[O-])cc(c23)C1=O (stereo not given)
inactive: [12]; at 1.2 µM -7% | [12]; at 3.7 µM 5% | [12]; at 11.0 µM 1% | [12]; at 33.0 µM -3% | [12]; at 100.0 µM 0% | [13]; at 1.2 µM 10% | [13]; at 3.7 µM 8% | [13]; at 11.0 µM 18% | [13]; at 33.0 µM 55% | [13]; at 100.0 µM 60% | [14]; at 1.2 µM -23% | [14]; at 3.7 µM 4% | [14]; at 11.0 µM 6% | [14]; at 33.0 µM 15% | [14]; at 100.0 µM 23% | [15]; at 1.2 µM -2% | [15]; at 3.7 µM 27% | [15]; [16] 56% | [15]; at 50.0 µM 50.9% | [1]; at 1.2 µM -17% | [1]; at 3.7 µM -11% | [1]; [16] -16% | [1]; at 11.0 µM 2% | [1]; at 33.0 µM 34% | [1]; [17] 65% | [1]; at 50.0 µM 67.4% | [1]; at 100.0 µM 42% | [2]; at 1.2 µM 2% | [2]; at 3.7 µM 12% | [2]; at 11.0 µM 14% | [2]; at 33.0 µM 19% | [2]; at 100.0 µM 21% | [3]; [16] -13% | [3]; [17] 15% | [3]; at 50.0 µM 58% | [4]; at 1.2 µM 20% | [4]; at 3.7 µM 0% | [4]; at 11.0 µM -2% | [4]; at 33.0 µM -5% | [4]; at 100.0 µM -5% | [5]; [16] 5% | [5]; [17] 33% | [5]; at 50.0 µM 13.4% | [6]; at 1.2 µM -8% | [6]; at 3.7 µM -6% | [6]; [16] 8% | [6]; at 11.0 µM -11% | [6]; at 33.0 µM -21% | [6]; [17] 32% | [6]; at 50.0 µM 39.4% | [6]; at 100.0 µM -30% | [7]; at 1.2 µM -27% | [7]; at 3.7 µM -18% | [7]; at 11.0 µM -13% | [7]; at 33.0 µM -12% | [7]; at 100.0 µM 2% | [8]; at 1.2 µM 5% | [8]; at 3.7 µM 4% | [8]; at 11.0 µM 14% | [8]; at 33.0 µM 50% | [8]; at 100.0 µM 47% | [9]; at 1.2 µM -6% | [9]; at 3.7 µM -15% | [9]; at 11.0 µM 6% | [9]; at 33.0 µM 15% | [9]; at 100.0 µM 30% | [10]; [16] 25% | [11]; at 1.2 µM -11% | [11]; at 3.7 µM 2% | [11]; at 11.0 µM 9% | [11]; at 33.0 µM 67%
active: [15]; at 11.0 µM 75% | [15]; at 33.0 µM 88% | [15]; [17] 78% | [15]; at 100.0 µM 91% | [10]; [17] 73% | [10]; at 50.0 µM 83.3% | [11]; at 100.0 µM 88%
